PubChem BioAssay (NCATS)
Results filed as inconclusive are left out. The source made the active and inactive calls. Calls follow the shape of the dose curve; as a rule, active = well fitted curve in the direction sought with a large enough effect; inconclusive = small, poorly fitted or top-dose-only effect, or another doubt; inactive = no such curve, though single readings can be large; an effect the other way counts as inactive or inconclusive.

Key:
[1] = P-glycoprotein substrates identified in KB-8-5-11 adenocarcinoma cell line, qHTS therapeutic library screen (AID 1346987); settings: KB-8-5-11 (P-gp overexpressing) viability, CellTiter-Glo, 72 h; series mostly up to 44.5 µM; also: nearly all actives have a fitted effect of over 65% in size
Method in brief: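 Human cervical adenocarcinoma KB-8-5-11 cells, selected in colchicine to over-express P-gp and assayed without it, were exposed for 72 h to titrated compounds. An ATP-based luminescent viability signal gave AC50.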

[2] = test system: Zika virus NS2B-NS3 protease (unlinked complex); test: Primary screen GU Rhodamine qHTS for Zika virus inhibitors: Unlinked NS2B-NS3 protease assay (AID 1347159); settings: Recombinant ZIKV NS2B-NS3 protease, Rhodamine110 substrate fluorescence; series mostly up to 107 µM; also: % is scaled to controls: 0 for no effect and ±100 for the full control effect; nearly all actives have a fitted effect of over 60% in size
Method in brief: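 Unlinked NS2B/NS3, 25 nM; Rhod110 peptide, 1.5 microM; compounds, up to 114 microM. Reaction run 15 min at RT in 10 mM Tris-HCl pH 8.0, 0.01% Tween 20; kinetic fluorescence change fitted with a 4-parameter Hill model.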

[3] = test system: Zika virus NS2B-NS3 protease (linked construct); test: Primary screen NINDS Rhodamine qHTS for Zika virus inhibitors (AID 1347160); settings: purified NS2B-NS3 protease, Rhodamine110 substrate fluorescence; series mostly up to 33.1 µM; also: % is scaled to controls: 0 for no effect and ±100 for the full control effect; nearly all actives have a fitted effect of over 55% in size
Method in brief: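 Single-chain NS2B-NS3 protease, 25 nM, pH 8.0; compounds preincubated 15 min. Activity: Rhodamine110 release from 1.5 microM substrate over 15 min, room temperature, data fitted to 4-parameter Hill.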

CC(=O)O[C@@H]1[C@H](O[C@@H]2OC[C@](O)(CO)[C@H]2O)[C@@H](O[C@@H]2O[C@@H](C)[C@H](O)[C@@H](O[C@@H]3O[C@H](CO)[C@@H](O)[C@H](O)[C@H]3O)[C@H]2O)[C@H](OC(=O)[C@]23CCC(C)(C)C[C@H]2C2=CCC4[C@@]5(C)C[C@H](O)[C@H](O[C@@H]6O[C@H](C(=O)O)[C@@H](O)[C@H](O)[C@H]6O)[C@@](C)(C(=O)O)C5CC[C@@]4(C)[C@]2(C)CC3)O[C@@H]1C (some centres not stated)
inactive: outcome [1] inactive [at 9.29 µM] | activity change, negative = inhibition [2] 2.67% [at 19.1 µM] | Potency [3]

O=C(C1OC1/C=C/c1ccc2c(c1)OCO2)N1CCCCC1 (configuration not stated)
inactive: Potency [1] | Potency [2] | Potency [3]

CC(C)C(O)(CO)CCO[C@@H]1O[C@H](CO[C@H]2OC[C@](O)(CO)[C@H]2O)[C@@H](O)[C@H](O)[C@H]1O (some centres not stated)
inactive: Potency [1] | Potency [2] | Potency [3]

CC1(C)C(=O)N2c3ccccc3C(O)(CC(C(=O)O)n3cnc4ccccc4c3=O)C2N1O (configuration not stated)
inactive: Potency [1] | Potency [2] | Potency [3]
